A short description of assay [1]: optical density shifts of acrAB sulA E. coli – strain DRC41, OD650, 48 h, E. coli filamentation inducer project, primary screen (AID 1152).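 Note: E. coli MC1000 strain DRC41 lacking acrAB efflux pump and sulA.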 The settings on record: higher = more signal, called active from +8 up or from −8 down.
Assay [2] is described as follows: probe aLefty1 binding on compound microarray – biochemical, small-molecule microarray, 635/667 nm fluorescence, primary screen (AID 1153).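 Note: score merges spot fluorescence with signal-to-noise ratio from the scanned slide images.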 The settings on record: higher = more signal.
Assay [3] in a line: plasmodial surface anion channel blockers, osmotic lysis – cell-based, P. falciparum Indochina, OD700, 1 h, primary screen (AID 1154). The settings on record: P. falciparum Indochina infected RBC osmotic lysis, higher = more signal, called active from +8 up or from −8 down.
A short description of assay [4]: plasmodial surface anion channel blockers, osmotic lysis – cell-based, P. falciparum Indochina, OD700, 2 h, primary screen (AID 1155).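 Note: lysis reports solute entry through the parasite surface anion channel PSAC.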 The settings on record: P. falciparum Indochina infected erythrocytes, higher = more signal, called active from +8 up or from −8 down.
A short description of assay [5]: changes in parasitized red cell lysis, either direction – P. falciparum Indochina, OD700, 3 h, PSAC antagonist project, primary screen (AID 1156). The settings on record: P. falciparum-infected erythrocytes, osmotic lysis, higher = more signal, called active from +8 up or from −8 down.
A short description of assay [6]: plasmodial surface anion channel blockers, osmotic lysis – cell-based, P. falciparum Indochina, OD700, 18 h, primary screen (AID 1157). The settings on record: P. falciparum Indochina infected erythrocytes, osmotic lysis OD700, 18 h; higher = more signal, called active from +8 up or from −8 down.
The nature of assay [7]: S6 kinase pathway phospho-S6 level changes – cell-based, A549, cytoblot, luminescence, serum-stimulated, primary screen (AID 1158).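 Note: serum-stimulated A549 lung adenocarcinoma cells; signal is phosphorylated S6 detected by cytoblot immunostaining with HRP secondary.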 The settings on record: 5 h, higher = more signal.
Assay [8] deals with NADPH oxidase 2 (Homo sapiens) (UniProt P04839). Put plainly: compounds shifting NOX2 Amplex Red fluorescence – cell-based, HEK293-NOX2, PMA-stimulated, NOX inhibitor project, primary screen (AID 1159). Note: test concentration not given here. The settings on record: 45 min, higher = more signal, called active from +8 up or from −8 down.
Chain of NADPH oxidase 2 (Homo sapiens) (P04839 whole entry, looked up): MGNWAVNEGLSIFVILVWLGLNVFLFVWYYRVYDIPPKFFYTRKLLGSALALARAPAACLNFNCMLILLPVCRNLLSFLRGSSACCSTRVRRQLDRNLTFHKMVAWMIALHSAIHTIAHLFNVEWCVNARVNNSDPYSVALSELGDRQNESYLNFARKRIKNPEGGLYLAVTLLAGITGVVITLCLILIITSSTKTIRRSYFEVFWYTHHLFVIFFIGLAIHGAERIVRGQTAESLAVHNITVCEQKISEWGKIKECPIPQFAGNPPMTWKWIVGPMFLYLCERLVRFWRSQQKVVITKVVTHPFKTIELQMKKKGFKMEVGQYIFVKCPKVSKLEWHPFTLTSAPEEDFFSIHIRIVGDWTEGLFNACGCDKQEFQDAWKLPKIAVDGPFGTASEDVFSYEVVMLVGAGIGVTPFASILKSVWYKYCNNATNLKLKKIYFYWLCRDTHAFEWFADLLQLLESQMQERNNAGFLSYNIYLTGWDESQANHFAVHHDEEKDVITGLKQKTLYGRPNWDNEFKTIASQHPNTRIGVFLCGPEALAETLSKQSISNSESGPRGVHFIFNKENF
In assay [9] the target is NADPH oxidase 4 (Homo sapiens) (UniProt Q9NPH5). The experiment in a line: compounds shifting NOX4 Amplex Red fluorescence – cell-based, HEK293-NOX4, tetracycline-induced, NOX inhibitor project, primary screen (AID 1160). The settings on record: HEK293-NOX4, Amplex Red H2O2 fluorescence, 45 min; higher = more signal, called active from +8 up or from −8 down.
Chain of NADPH oxidase 4 (Homo sapiens) (Q9NPH5 whole entry, looked up): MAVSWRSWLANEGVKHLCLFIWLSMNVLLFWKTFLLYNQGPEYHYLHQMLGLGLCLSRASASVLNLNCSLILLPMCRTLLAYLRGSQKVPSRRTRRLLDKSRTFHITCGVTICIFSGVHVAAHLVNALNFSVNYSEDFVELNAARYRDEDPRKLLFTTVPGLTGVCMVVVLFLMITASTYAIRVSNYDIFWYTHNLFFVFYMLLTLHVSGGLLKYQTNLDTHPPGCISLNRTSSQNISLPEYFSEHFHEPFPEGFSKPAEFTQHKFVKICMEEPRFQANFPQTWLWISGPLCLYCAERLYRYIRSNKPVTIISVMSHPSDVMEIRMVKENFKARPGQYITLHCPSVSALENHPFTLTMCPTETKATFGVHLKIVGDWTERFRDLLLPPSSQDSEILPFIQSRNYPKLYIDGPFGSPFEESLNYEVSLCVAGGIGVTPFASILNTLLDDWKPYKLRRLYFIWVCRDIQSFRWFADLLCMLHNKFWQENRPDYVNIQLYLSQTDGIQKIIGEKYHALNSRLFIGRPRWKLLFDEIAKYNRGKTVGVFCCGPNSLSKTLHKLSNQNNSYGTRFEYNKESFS
Assay [10] addresses NADPH oxidase 5 (Homo sapiens) (UniProt Q96PH1). Put plainly: compounds shifting NOX5 Amplex Red fluorescence – cell-based, HEK293-NOX5, NOX inhibitor project, primary screen (AID 1161). The settings on record: HEK293-NOX5, ionomycin, 45 min, higher = more signal.

The record followed here is PubChem BioAssay.

Calls of active or inactive are those of the source.

Chain of NADPH oxidase 5 (Homo sapiens) (Q96PH1 whole entry, looked up): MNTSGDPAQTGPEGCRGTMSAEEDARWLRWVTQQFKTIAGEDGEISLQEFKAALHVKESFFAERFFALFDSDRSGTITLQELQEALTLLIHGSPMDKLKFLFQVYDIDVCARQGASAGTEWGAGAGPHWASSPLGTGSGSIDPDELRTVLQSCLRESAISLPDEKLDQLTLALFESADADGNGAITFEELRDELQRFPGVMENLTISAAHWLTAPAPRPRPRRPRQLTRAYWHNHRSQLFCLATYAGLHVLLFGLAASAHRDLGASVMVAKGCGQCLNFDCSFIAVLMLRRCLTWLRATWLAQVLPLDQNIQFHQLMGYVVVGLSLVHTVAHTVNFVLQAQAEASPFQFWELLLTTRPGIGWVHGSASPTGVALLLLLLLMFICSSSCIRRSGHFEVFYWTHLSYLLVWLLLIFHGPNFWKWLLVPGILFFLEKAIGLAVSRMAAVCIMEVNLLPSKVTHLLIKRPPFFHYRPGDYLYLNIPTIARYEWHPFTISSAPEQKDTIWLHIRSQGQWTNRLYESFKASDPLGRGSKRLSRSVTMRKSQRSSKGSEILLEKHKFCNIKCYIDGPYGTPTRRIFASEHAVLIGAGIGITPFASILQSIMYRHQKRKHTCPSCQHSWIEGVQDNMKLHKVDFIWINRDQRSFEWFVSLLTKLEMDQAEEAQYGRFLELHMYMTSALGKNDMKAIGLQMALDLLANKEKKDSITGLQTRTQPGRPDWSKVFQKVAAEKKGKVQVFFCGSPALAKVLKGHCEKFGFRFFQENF

For `NC(=O)NCC#Cc1ccc2c(c1)[C@]1(C(=O)N2)[C@H](C(=O)O)[C@H]2C(=O)O[C@H](c3ccccc3)[C@H](c3ccccc3)N2[C@@H]1c1ccc(OCCO)cc1`, the z-score was 0.215 (inactive) in assay [1]; 3.93 (inactive) in assay [3]; 0.523 (inactive) in [4]; 0.643 (inactive) in assay [5]; 0.247 (inactive) in assay [6]; 0.235 in [7]. Further, the z-score in [8] was 2.78 (inactive); in assay [9], 1.14 (inactive); in assay [10], -0.0124. For the same compound, the composite z-score in assay [2] was -0.147.

With `C=C(COC)C(=O)CC[C@@H](OC(=O)c1cccnc1)c1ccc(OCCO)cc1`, the z-score in assay [1] was -0.717 (inactive); in [3], 7.63 (inactive); in assay [4] it was 2.3 (inactive); in [5] it was -1.61 (inactive); in assay [6], 1.21 (inactive); in [7], -0.482. The z-score in assay [8] was 0.838 (inactive); in assay [9], 0.211 (inactive); in [10], -2.85. This compound had a composite z-score in assay [2] of 0.235.

Regarding `COc1cccc(/C=C/C=O)c1`, the z-score in [1] is 1.46 (inactive); in assay [3], 0.206 (inactive); in [4] it was -0.11 (inactive); in assay [5], -0.648 (inactive); in assay [6], -0.0641 (inactive); in [7], 0.0159. Besides, the results for the z-score in [8], in assay [9] and in assay [10] were -0.759 (inactive), -0.228 (inactive) and 0.985, respectively. The compound further came in with a composite z-score in assay [2] of 0.212.

As for `COc1ccc(CCN2C(=O)[C@@]3(Cc4ccccc42)c2ccccc2C(=O)N(Cc2ccccc2OC)[C@H]3c2ccc(CO)cc2)cc1`, the z-score in [1] is 2.06 (inactive); in [3], 1.96 (inactive); in assay [4], -0.373 (inactive); in assay [5] it was -0.217 (inactive); in [6], -1.29 (inactive); in [7] it was 3.17. Also, the z-score is 0.348 (inactive) in [8], -0.797 (inactive) in [9] and 0.327 in assay [10]. This compound had a composite z-score in [2] of 0.595.

On to `COCCCNC(=O)[C@]1(CCS(=O)(=O)c2ccccc2)N=C(c2ccc(OCCCO)cc2)O[C@@H]1c1ccccc1CN=[N+]=[N-]`, for which the z-score in assay [1] was 0.704 (inactive); in [3] it was 24.6 (active); in assay [4], 10.3 (active); in assay [5], 1.41 (inactive); in assay [6] it was 1.8 (inactive); in assay [7], -0.377. The z-score is 0.826 (inactive) in [8], 1.78 (inactive) in assay [9] and 1.97 in [10]. For the same compound, in assay [2], the composite z-score is 1.35.

Regarding `CCOC(=O)C[C@H]1[C@H](OC(=O)Cc2ccc3c(c2)OCO3)[C@@H](NC(=O)CC(C)C)c2cc(OCCCO)ccc2N1C(=O)Cc1ccc(OC)cc1`, the z-score in [1] is 2.26 (inactive); in assay [3] it was 6.25 (inactive); in assay [4], -0.537 (inactive); in [5], -1.07 (inactive); in [6], -1.3 (inactive); in assay [7], 1.72. Moreover, the z-score in assay [8] was 0.163 (inactive); in assay [9], 0.781 (inactive); in [10] it was 1.15. For the same compound, the composite z-score in [2] is -0.145.

Turning to `CCCCC(=C=CC[C@@H](O)c1ccccc1OCCO)C[C@@H](O)COCc1ccccc1`, the z-score was 1.47 (inactive) in assay [1]; 17.5 (active) in [3]; 1.74 (inactive) in assay [4]; -0.255 (inactive) in [5]; -0.385 (inactive) in assay [6]; 1.51 in [7]. Moreover, the values for the z-score in assay [8], in assay [9] and in assay [10] were -0.123 (inactive), -0.101 (inactive) and -2.04, respectively. The same compound came in with a composite z-score in assay [2] of 0.117.

Regarding `COC(=O)[C@H](Cc1ccccc1)N1CC(/C=C/C2CC2)=C[C@H]1[C@H](O)Cc1ccccc1`, the z-score in [1] was -0.555 (inactive); in assay [3] it was 1.74 (inactive); in assay [4], 0.714 (inactive); in assay [5] it was -0.377 (inactive); in assay [6], 0.5 (inactive); in assay [7] it was 0.184. Further, the z-score in assay [8] was -4.7 (inactive); in [9] it was -0.819 (inactive); in [10], -0.607. Also, the composite z-score in [2] is -0.012.

With `[N-]=[N+]=Nc1ccccc1[C@@H]1OC(c2ccc(OCCCO)cc2)=N[C@]1(Cc1ccccc1)C(=O)NCC(O)CO` (stereo not given in full), the z-score in assay [1] was 0.792 (inactive); in assay [3], 31 (active); in [4], 28 (active); in [5], 2.32 (inactive); in assay [6], 6.87 (inactive); in assay [7], -0.0152. Moreover, the values for the z-score in assay [8], in assay [9] and in assay [10] were -1.36 (inactive), 1.07 (inactive) and -0.606, respectively. In assay [2], this compound displayed a composite z-score of 0.665.

Consider `C[N+](C)(C)CCCCCCNC(=O)[C@H]1C[C@H]2C(=O)NCC(=O)N2[C@H]1c1ccc(O)cc1`, for which the z-score is 0.16 (inactive) in assay [1]; 1.76 (inactive) in [3]; 0.682 (inactive) in [4]; -1.2 (inactive) in assay [5]; -0.0189 (inactive) in assay [6]; -0.217 in [7]. Further, the z-score in [8] was 0.446 (inactive); in assay [9], 0.256 (inactive); in assay [10] it was 0.328. Moreover, the composite z-score in assay [2] is -0.455.
